Measurements published in PubChem BioAssay.
Activity calls are given as the source filed them.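 Rule for the calls, unless noted: active = response below a set limit, under 55% cells CD8-positive and vesicle-bound, and CD8 cells' 90th-percentile brightness under 279; inactive = the rest.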

System: not listed separately
Assay: reduced mouse 2C T cell binding to pMHC/ICAM-1 vesicles – MLPCN validation set, flow cytometry, LFA-1/ICAM-1 modulator project, pilot screen (AID 2523);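 for vesicle binding response: mean PE anti-B7-1 fluorescence of CD8+ cells relative to row control; 100% = QL9-loaded vesicles with DMSO vehicle in the same plate row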
Conditions: 2C mouse CD8+ T cells, at 7 µM, stronger effect = lower value; double positive events: measured here: CD8+/vesicle+ event percentage
For `N/C(=N/OS(=O)(=O)c1ccc([N+](=O)[O-])cc1)c1ccncc1`, the vesicle binding response was 135% (inactive) and the double positive events was 61.1%. With `CCSc1nc(O)c(C2OC(=O)c3c2ccc(OC)c3OC)c(=O)n1CC` (stereo not given) the vesicle binding response was 289% (inactive) and the double positive events was 69.4%. With `COc1cc2ccc(=O)oc2c(O)c1OCC=C(C)C` the vesicle binding response was 190% (inactive) and the double positive events was 63.7%. In the case of `CC(=O)N1CC23C=CC(CC2CC12CCCCCC2)O3` (stereo not given), the vesicle binding response is reported as 200% (inactive) and the double positive events is reported as 61.4%. In the case of `CC(=O)c1cn(C)c(=O)[nH]c1=O`, the vesicle binding response is reported as 243% (inactive) and the double positive events is reported as 60.8%. In the case of `CC(=O)Oc1ccc(C2OC(=O)c3ccccc3N2C(C)=O)cc1` (stereo not given), the double positive events is reported as 63.2% and the vesicle binding response is reported as 146% (inactive). In the case of `O=C1c2ccccc2C(=O)C1c1ccccc1`, the double positive events is reported as 67% and the vesicle binding response is reported as 512% (inactive). With `O=c1[nH]cnc2c1ncn2[C@@H]1O[C@H](CO)[C@@H](O)[C@H]1O` the vesicle binding response was 140% (inactive) and the double positive events was 62%. For `Nc1ccc2[nH]ncc2c1`, the double positive events was 62.1% and the vesicle binding response was 174% (inactive). For `CCN(CC)CCN1C(=O)C(=O)/C(=C(/O)c2c(C)[nH]c(C(=O)OC)c2C)C1c1cccnc1` (stereo not given), the double positive events was 60.5% and the vesicle binding response was 235% (inactive). For `Cc1ccc2c(c1)c1c(n2C)C(=O)CCC1`, the double positive events was 57.6% and the vesicle binding response was 126% (inactive). With `COc1ccc(N2C(=O)C3CCCN3C2=O)cc1` (stereo not given) the vesicle binding response was 146% (inactive) and the double positive events was 61.6%. For `COc1cccc(OC2OC3COC(C)(C)OC3C(O)C2NC(C)=O)c1` (stereo not given), the vesicle binding response was 203% (inactive) and the double positive events was 63.6%. With `CC[N+](C)(C)Cc1ccccc1Br` the vesicle binding response was 185% (inactive) and the double positive events was 63.8%. For `C[C@H](NC(=O)Nc1ccccc1F)C(=O)O`, the double positive events was 66% and the vesicle binding response was 272% (inactive). With `COc1cc(NC(=O)N[C@@H](Cc2ccccc2)C(=O)O)cc(OC)c1` the vesicle binding response was 221% (inactive) and the double positive events was 62.8%. In the case of `CN(C)CCOc1ccccc1Cc1ccccc1`, the vesicle binding response is reported as 210% (inactive) and the double positive events is reported as 69.2%. In the case of `CCc1cn([C@H]2C[C@H](O)[C@@H](CO)O2)c(=O)[nH]c1=O`, the double positive events is reported as 71.1% and the vesicle binding response is reported as 232% (inactive). With `COc1ccc(CCn2c(C)cc3c(c2=O)C(c2ccncc2)C(C#N)=C(N)O3)cc1OC` (stereo not given) the double positive events was 59.3% and the vesicle binding response was 179% (inactive). For `CC(C)(C)C(=O)NC(=S)Nc1sc2c(c1C(N)=O)CCC2`, the vesicle binding response was 119% (inactive) and the double positive events was 60.2%. With `Cc1cc(C(=O)NC(CC(C)C)C(=O)O)cc(C)c1[N+](=O)[O-]` (stereo not given) the vesicle binding response was 204% (inactive) and the double positive events was 61.7%. With `CCS(=O)(=O)Nc1cc(OC)c(OC)cc1Cc1nccc2cc(OC)c(OC)cc12` the double positive events was 57.8% and the vesicle binding response was 90.7% (inactive). In the case of `CCn1c(O)c(/C=C2\C=Nc3ccccc32)sc1=O`, the vesicle binding response is reported as 97.1% (inactive) and the double positive events is reported as 63.1%. In the case of `O=C(C1CCCCC1)N1CC(=O)N2CCc3ccccc3C2C1` (stereo not given), the vesicle binding response is reported as 225% (inactive) and the double positive events is reported as 61.4%. With `CCn1cc(C(=O)O)c(=O)c2cc(F)c(N3CCNCC3)cc21` the vesicle binding response was 276% (inactive) and the double positive events was 70.1%. In the case of `COc1cccc(N2CC34C=CC(O3)C(C(=O)O)C4C2=O)c1` (stereo not given), the double positive events is reported as 60.2% and the vesicle binding response is reported as 168% (inactive). In the case of `CC(=O)NCCCC(=O)NC(CCC(=O)OCc1ccccc1)C(=O)OCc1ccccc1` (stereo not given), the vesicle binding response is reported as 425% (inactive) and the double positive events is reported as 72.6%. In the case of `Cn1cc(CN(CCO)Cc2cccs2)c(-c2cccc(Cl)c2)n1`, the double positive events is reported as 55.3% and the vesicle binding response is reported as 159% (inactive). With `COc1ccc(C(=O)NC(=O)NC2(C(Cl)(Cl)Cl)OCCO2)cc1` the double positive events was 60.6% and the vesicle binding response was 214% (inactive). With `CC(=O)c1c(C)[nH]c(C(=O)OCc2ccccc2)c1C` the vesicle binding response was 120% (inactive) and the double positive events was 60.2%. For `C=CCN1C(=O)c2oc3ccccc3c(=O)c2C1c1ccc(O)c(OC)c1` (stereo not given), the vesicle binding response was 150% (inactive) and the double positive events was 60.1%. In the case of `CC(=O)CCc1oc2ccccc2c1-c1ccccc1`, the double positive events is reported as 62.1% and the vesicle binding response is reported as 172% (inactive). For `COc1cc(OC)c(C(=O)CCCN2CCCC2)c(OC)c1`, the vesicle binding response was 214% (inactive) and the double positive events was 65.4%. In the case of `CC(=O)OCC(=O)[C@@]1(OC(C)=O)[C@@H](C)C[C@H]2[C@@H]3C[C@H](F)C4=CC(=O)C=C[C@]4(C)[C@@]3(F)[C@@H](O)C[C@@]21C`, the double positive events is reported as 61.9% and the vesicle binding response is reported as 157% (inactive). For `Cc1nnc(SCC(=O)N2CCCC(C(=O)c3ccc(Cl)cc3)C2)o1` (stereo not given), the double positive events was 71.9% and the vesicle binding response was 299% (inactive). In the case of `Fc1cc(F)cc(NC(=S)NCCCN2CCOCC2)c1`, the double positive events is reported as 59.3% and the vesicle binding response is reported as 214% (inactive). With `COc1ccccc1C1(CC(=O)N2CCCCC2)CCOC(C(C)C)C1` (stereo not given) the vesicle binding response was 205% (inactive) and the double positive events was 60.3%. For `CCCCC[C@H](O)/C=C/[C@@H]1[C@@H](C/C=C\CCCC(=O)O)[C@H]2CO[C@@H]1C2`, the vesicle binding response was 192% (inactive) and the double positive events was 59%. For `CCC(=O)c1ccc(O)cc1`, the vesicle binding response was 882% (inactive) and the double positive events was 72%. For `Cn1c2[n+](c3ccc(Cl)cc3c1=O)Cc1ccccc1-2`, the double positive events was 69% and the vesicle binding response was 278% (inactive).

Target: Integrin beta-1 (Homo sapiens) + Integrin alpha-4 (Homo sapiens) (UniProt P13612+P05556)
Sequence (P05556 whole entry, looked up): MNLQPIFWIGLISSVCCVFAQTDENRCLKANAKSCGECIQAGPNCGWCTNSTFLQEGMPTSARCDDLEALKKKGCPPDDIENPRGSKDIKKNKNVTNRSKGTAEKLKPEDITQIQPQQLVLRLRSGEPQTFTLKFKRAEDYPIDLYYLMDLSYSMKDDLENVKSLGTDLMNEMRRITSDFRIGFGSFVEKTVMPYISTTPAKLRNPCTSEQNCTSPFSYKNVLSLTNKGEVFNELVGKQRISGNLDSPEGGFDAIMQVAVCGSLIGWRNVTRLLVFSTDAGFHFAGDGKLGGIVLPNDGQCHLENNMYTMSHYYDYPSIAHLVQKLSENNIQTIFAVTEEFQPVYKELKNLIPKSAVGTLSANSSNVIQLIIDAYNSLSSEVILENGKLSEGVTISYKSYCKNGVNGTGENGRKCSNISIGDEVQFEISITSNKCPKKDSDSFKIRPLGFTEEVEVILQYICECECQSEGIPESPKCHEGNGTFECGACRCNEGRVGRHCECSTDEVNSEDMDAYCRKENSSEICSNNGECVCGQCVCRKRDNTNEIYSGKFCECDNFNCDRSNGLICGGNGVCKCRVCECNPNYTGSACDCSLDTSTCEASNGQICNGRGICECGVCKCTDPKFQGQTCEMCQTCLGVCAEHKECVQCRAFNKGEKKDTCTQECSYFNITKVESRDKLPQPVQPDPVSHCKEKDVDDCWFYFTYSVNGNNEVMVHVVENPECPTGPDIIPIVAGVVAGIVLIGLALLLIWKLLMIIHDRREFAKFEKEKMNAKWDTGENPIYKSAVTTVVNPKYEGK
Sequence (P13612 whole entry, looked up): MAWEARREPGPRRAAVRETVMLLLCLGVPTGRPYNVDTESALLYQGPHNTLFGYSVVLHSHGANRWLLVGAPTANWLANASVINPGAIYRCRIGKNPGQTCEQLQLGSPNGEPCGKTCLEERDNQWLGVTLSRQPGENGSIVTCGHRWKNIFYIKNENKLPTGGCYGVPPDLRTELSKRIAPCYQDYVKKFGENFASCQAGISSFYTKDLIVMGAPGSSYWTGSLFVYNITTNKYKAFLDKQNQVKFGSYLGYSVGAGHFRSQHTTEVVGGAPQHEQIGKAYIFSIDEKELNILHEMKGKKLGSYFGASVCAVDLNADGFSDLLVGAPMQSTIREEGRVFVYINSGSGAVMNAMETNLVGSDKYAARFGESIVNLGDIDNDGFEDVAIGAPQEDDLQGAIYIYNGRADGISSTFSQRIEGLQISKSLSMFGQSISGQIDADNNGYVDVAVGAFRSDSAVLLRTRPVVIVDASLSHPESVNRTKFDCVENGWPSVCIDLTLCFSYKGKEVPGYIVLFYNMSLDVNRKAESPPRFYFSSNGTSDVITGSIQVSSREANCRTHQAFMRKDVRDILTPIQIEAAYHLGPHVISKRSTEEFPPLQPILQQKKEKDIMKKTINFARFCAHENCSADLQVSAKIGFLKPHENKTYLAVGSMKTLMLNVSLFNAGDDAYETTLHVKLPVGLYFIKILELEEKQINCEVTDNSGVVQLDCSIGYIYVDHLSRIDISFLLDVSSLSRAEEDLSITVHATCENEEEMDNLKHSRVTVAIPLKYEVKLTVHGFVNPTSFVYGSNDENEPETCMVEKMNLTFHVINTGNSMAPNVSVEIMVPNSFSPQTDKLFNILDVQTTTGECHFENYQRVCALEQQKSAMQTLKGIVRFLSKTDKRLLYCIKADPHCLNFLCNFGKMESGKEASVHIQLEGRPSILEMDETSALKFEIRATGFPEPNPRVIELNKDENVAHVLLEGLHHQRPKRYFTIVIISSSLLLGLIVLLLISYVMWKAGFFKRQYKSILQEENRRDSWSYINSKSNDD
Assay: alpha4beta1 integrin LIBS antibody binding reduction – U937 cells, HUTS-21 mAb, flow cytometry, validation set, VLA-4 allosteric modulator project, pilot screen (AID 2674;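 active = inhibition above 50%, about 3 SD of the validation set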;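 note: antibody binding induced by the VLA-4 ligand LDV present at three times its Kd; 0% = LDV ligand with antibody and no compound and 100% = antibody without LDV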)
Conditions: HUTS-21 LIBS mAb binding, at 6.7 µM, stronger effect = higher value, binding induced by LDV ligand
With `N/C(=N/OS(=O)(=O)c1ccc([N+](=O)[O-])cc1)c1ccncc1` the inhibition was 1.59% (inactive). For `CCSc1nc(O)c(C2OC(=O)c3c2ccc(OC)c3OC)c(=O)n1CC` (stereo not given), the inhibition was -1.79% (inactive). With `COc1cc2ccc(=O)oc2c(O)c1OCC=C(C)C` the inhibition was -12.9% (inactive). With `CC(=O)N1CC23C=CC(CC2CC12CCCCCC2)O3` (stereo not given) the inhibition was 3.99% (inactive). For `CC(=O)c1cn(C)c(=O)[nH]c1=O`, the inhibition was -7.25% (inactive). With `CC(=O)Oc1ccc(C2OC(=O)c3ccccc3N2C(C)=O)cc1` (stereo not given) the inhibition was 19% (inactive). For `O=C1c2ccccc2C(=O)C1c1ccccc1`, the inhibition was 3.14% (inactive). With `O=c1[nH]cnc2c1ncn2[C@@H]1O[C@H](CO)[C@@H](O)[C@H]1O` the inhibition was -15.6% (inactive). For `Nc1ccc2[nH]ncc2c1`, the inhibition was -8.62% (inactive). In the case of `CCN(CC)CCN1C(=O)C(=O)/C(=C(/O)c2c(C)[nH]c(C(=O)OC)c2C)C1c1cccnc1` (stereo not given), the inhibition is reported as -19.5% (inactive). With `Cc1ccc2c(c1)c1c(n2C)C(=O)CCC1` the inhibition was -7.79% (inactive). In the case of `COc1ccc(N2C(=O)C3CCCN3C2=O)cc1` (stereo not given), the inhibition is reported as -1.79% (inactive). With `COc1cccc(OC2OC3COC(C)(C)OC3C(O)C2NC(C)=O)c1` (stereo not given) the inhibition was 5.61% (inactive). For `CC[N+](C)(C)Cc1ccccc1Br`, the inhibition was 8.25% (inactive). With `C[C@H](NC(=O)Nc1ccccc1F)C(=O)O` the inhibition was -12.7% (inactive). With `COc1cc(NC(=O)N[C@@H](Cc2ccccc2)C(=O)O)cc(OC)c1` the inhibition was 9.1% (inactive). With `CN(C)CCOc1ccccc1Cc1ccccc1` the inhibition was 23.6% (inactive). In the case of `CCc1cn([C@H]2C[C@H](O)[C@@H](CO)O2)c(=O)[nH]c1=O`, the inhibition is reported as -0.33% (inactive). With `COc1ccc(CCn2c(C)cc3c(c2=O)C(c2ccncc2)C(C#N)=C(N)O3)cc1OC` (stereo not given) the inhibition was -1.79% (inactive). For `CC(C)(C)C(=O)NC(=S)Nc1sc2c(c1C(N)=O)CCC2`, the inhibition was -4.52% (inactive). In the case of `Cc1cc(C(=O)NC(CC(C)C)C(=O)O)cc(C)c1[N+](=O)[O-]` (stereo not given), the inhibition is reported as -2.43% (inactive). For `CCS(=O)(=O)Nc1cc(OC)c(OC)cc1Cc1nccc2cc(OC)c(OC)cc12`, the inhibition was -9.63% (inactive). For `CCn1c(O)c(/C=C2\C=Nc3ccccc32)sc1=O`, the inhibition was -0.31% (inactive). With `O=C(C1CCCCC1)N1CC(=O)N2CCc3ccccc3C2C1` (stereo not given) the inhibition was -2.82% (inactive). In the case of `CCn1cc(C(=O)O)c(=O)c2cc(F)c(N3CCNCC3)cc21`, the inhibition is reported as 14.2% (inactive). In the case of `COc1cccc(N2CC34C=CC(O3)C(C(=O)O)C4C2=O)c1` (stereo not given), the inhibition is reported as -19.5% (inactive). With `CC(=O)NCCCC(=O)NC(CCC(=O)OCc1ccccc1)C(=O)OCc1ccccc1` (stereo not given) the inhibition was 5.03% (inactive). For `Cn1cc(CN(CCO)Cc2cccs2)c(-c2cccc(Cl)c2)n1`, the inhibition was -1.79% (inactive). In the case of `COc1ccc(C(=O)NC(=O)NC2(C(Cl)(Cl)Cl)OCCO2)cc1`, the inhibition is reported as -21.6% (inactive). For `CC(=O)c1c(C)[nH]c(C(=O)OCc2ccccc2)c1C`, the inhibition was 1.59% (inactive). With `C=CCN1C(=O)c2oc3ccccc3c(=O)c2C1c1ccc(O)c(OC)c1` (stereo not given) the inhibition was 10.5% (inactive). For `CC(=O)CCc1oc2ccccc2c1-c1ccccc1`, the inhibition was 0.59% (inactive). In the case of `COc1cc(OC)c(C(=O)CCCN2CCCC2)c(OC)c1`, the inhibition is reported as -3.24% (inactive). With `CC(=O)OCC(=O)[C@@]1(OC(C)=O)[C@@H](C)C[C@H]2[C@@H]3C[C@H](F)C4=CC(=O)C=C[C@]4(C)[C@@]3(F)[C@@H](O)C[C@@]21C` the inhibition was -11.8% (inactive). In the case of `Cc1nnc(SCC(=O)N2CCCC(C(=O)c3ccc(Cl)cc3)C2)o1` (stereo not given), the inhibition is reported as 2.3% (inactive). With `Fc1cc(F)cc(NC(=S)NCCCN2CCOCC2)c1` the inhibition was 5.69% (inactive). In the case of `COc1ccccc1C1(CC(=O)N2CCCCC2)CCOC(C(C)C)C1` (stereo not given), the inhibition is reported as 6.4% (inactive). In the case of `CCCCC[C@H](O)/C=C/[C@@H]1[C@@H](C/C=C\CCCC(=O)O)[C@H]2CO[C@@H]1C2`, the inhibition is reported as -8.78% (inactive). With `CCC(=O)c1ccc(O)cc1` the inhibition was -6.68% (inactive). For `Cn1c2[n+](c3ccc(Cl)cc3c1=O)Cc1ccccc1-2`, the inhibition was -13% (inactive).
